Test in all cases: DAPPL (digital affinity profiling via proximity ligation, sequencing); 10 mM Tris-HCl pH 7.5, 50 mM NaCl, 1 mM DTT, 4% glycerol, room temperature, 30 min; GST-TFs on glutathione beads, 16-mer random dsDNA library, 0.1% formaldehyde crosslink after washing; high values mean tight binding
Conditions in all cases: protein: recombinant; tags: N-terminal GST; dsDNA, one strand shown

Test [1] deals with T1, ERF (Homo sapiens, UniProt P50548 1-548).
T1 sequence: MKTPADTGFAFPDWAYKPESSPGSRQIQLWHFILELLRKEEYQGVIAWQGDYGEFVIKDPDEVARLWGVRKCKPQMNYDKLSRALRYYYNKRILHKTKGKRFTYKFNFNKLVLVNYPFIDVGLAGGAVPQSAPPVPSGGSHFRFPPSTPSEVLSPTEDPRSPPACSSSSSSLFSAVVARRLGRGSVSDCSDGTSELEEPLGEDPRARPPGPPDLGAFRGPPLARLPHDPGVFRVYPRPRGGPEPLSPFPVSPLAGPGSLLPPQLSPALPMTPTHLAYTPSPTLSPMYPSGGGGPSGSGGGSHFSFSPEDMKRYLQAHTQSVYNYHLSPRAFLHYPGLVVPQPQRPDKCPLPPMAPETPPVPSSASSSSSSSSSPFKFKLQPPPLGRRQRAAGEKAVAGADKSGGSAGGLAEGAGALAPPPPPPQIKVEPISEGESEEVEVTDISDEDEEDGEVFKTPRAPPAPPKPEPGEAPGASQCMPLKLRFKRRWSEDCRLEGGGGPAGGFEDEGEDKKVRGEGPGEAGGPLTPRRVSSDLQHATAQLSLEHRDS
The essentials:
(§1)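 Binding signal is defined as a hexamer's read frequency for one factor over its frequency for the tag-only sample. To obtain reads, GST-fused human transcription factors were expressed in yeast, captured on glutathione beads, barcoded with DNA and pooled with that sample. Pools met 200 nmole of a 16-mer random double-stranded DNA library in Tris/NaCl/DTT/glycerol buffer for 30 min at room temperature before washing, 0.1% formaldehyde crosslinking, proximity ligation (BsaI/T4 ligase, 1 h, 37 °C), PCR and Illumina NextSeq500 sequencing.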

Test [2] deals with T2, ETV3L (Homo sapiens, UniProt Q6ZN32 1-361).
T2 sequence: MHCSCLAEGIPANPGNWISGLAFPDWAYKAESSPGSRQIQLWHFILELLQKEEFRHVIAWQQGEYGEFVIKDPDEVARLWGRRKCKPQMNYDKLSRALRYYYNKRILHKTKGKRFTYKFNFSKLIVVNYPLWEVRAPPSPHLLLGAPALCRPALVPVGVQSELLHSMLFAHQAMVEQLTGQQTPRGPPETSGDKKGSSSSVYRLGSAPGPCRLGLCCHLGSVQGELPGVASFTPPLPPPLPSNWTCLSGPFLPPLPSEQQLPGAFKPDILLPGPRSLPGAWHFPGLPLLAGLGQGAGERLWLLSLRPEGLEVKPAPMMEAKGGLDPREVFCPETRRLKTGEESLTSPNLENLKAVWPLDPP
In short, it runs like this:
as §1

Test [3] addresses T3, ETS2 (Homo sapiens, UniProt P15036 1-469).
T3 sequence: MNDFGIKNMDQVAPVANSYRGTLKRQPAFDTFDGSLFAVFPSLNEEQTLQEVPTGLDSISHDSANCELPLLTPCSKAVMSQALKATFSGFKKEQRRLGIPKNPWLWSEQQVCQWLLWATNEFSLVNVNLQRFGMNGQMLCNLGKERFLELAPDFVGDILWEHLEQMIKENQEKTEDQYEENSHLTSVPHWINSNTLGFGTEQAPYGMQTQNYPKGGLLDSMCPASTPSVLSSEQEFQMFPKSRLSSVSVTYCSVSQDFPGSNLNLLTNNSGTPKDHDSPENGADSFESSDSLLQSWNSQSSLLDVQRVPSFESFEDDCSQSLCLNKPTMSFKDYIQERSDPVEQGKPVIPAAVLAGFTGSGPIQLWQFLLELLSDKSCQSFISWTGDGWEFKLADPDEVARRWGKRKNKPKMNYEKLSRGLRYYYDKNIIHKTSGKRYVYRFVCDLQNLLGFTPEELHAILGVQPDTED
The essentials: as §1

Test [4] has as its target T4, SPDEF (Homo sapiens, UniProt O95238 1-335).
T4 sequence: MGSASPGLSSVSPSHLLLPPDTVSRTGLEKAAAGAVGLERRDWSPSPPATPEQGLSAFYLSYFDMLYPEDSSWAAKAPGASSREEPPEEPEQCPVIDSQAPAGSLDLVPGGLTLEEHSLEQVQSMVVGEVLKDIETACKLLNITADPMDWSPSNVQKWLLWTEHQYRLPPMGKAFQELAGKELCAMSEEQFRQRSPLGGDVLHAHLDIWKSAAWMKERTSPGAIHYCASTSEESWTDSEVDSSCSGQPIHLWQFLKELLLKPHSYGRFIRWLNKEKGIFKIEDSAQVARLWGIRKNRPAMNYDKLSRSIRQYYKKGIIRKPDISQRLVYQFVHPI
In short, it runs like this: as §1

Test [5] deals with T5, ETV7 (Homo sapiens, UniProt Q9Y603 1-341).
T5 sequence: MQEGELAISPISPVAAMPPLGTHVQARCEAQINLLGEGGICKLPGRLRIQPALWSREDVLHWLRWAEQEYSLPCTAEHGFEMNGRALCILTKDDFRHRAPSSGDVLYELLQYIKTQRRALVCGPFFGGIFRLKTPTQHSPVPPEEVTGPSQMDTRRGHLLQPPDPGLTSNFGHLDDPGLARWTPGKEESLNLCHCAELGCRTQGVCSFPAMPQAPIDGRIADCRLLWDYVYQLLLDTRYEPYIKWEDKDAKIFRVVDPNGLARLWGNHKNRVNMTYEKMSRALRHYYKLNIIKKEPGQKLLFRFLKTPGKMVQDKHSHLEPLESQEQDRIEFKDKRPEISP
In short, it runs like this:
as §1

Test [6] addresses T6, ELF5 (Homo sapiens, UniProt Q9UKW6-2 1-255).
T6 sequence: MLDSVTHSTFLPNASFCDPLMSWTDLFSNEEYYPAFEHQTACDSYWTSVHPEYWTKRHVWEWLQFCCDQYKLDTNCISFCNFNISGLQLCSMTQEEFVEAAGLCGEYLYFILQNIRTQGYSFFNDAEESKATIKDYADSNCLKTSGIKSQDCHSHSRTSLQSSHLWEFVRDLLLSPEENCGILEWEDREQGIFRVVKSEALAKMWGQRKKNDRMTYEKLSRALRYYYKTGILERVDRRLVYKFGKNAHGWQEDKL
In short, it runs like this:
as §1

For test [7], the target named is T7, ETV3 (Homo sapiens, UniProt P41162-2 1-143).
T7 sequence: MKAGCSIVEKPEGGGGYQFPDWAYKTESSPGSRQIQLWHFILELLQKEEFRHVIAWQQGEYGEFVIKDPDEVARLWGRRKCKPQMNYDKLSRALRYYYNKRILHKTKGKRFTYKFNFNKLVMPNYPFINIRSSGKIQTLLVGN
In short, it runs like this: as §1

Test [8] concerns the target ETV6 (Homo sapiens, UniProt P41212 1-452). In short, it runs like this: as §1

Sequence of ETV6 (P41212 whole entry): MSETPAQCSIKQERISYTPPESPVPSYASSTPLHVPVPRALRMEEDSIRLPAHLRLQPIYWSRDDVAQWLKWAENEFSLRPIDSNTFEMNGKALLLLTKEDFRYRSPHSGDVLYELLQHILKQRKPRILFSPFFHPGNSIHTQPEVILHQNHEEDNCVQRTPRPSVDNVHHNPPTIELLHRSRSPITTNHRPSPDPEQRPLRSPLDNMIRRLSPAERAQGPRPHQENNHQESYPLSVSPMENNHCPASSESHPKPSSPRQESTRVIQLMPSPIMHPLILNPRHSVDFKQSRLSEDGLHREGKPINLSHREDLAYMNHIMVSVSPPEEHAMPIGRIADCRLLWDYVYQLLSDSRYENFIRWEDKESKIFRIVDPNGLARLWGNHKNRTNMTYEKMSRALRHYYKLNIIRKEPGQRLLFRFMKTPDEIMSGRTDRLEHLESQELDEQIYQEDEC

Turning to GGAAAC, the binding signal in test [1] is 1.19 fold enrichment (6-mer frequency, TF over GST control); in test [2], 1.32 fold enrichment (6-mer frequency, TF over GST control); in test [3], 1.3 fold enrichment (6-mer frequency, TF over GST control); in test [4] it was 1.29 fold enrichment (6-mer frequency, TF over GST control); in test [5] it was 1.34 fold enrichment (6-mer frequency, TF over GST control); in test [6], 1.7 fold enrichment (6-mer frequency, TF over GST control). Moreover, the binding signal in test [7] is 1.42 fold enrichment (6-mer frequency, TF over GST control); in test [8] it was 1.66 fold enrichment (6-mer frequency, TF over GST control).

Take TGCCCC: the binding signal in test [1] is 1.15 fold enrichment (6-mer frequency, TF over GST control); in test [2], 1.28 fold enrichment (6-mer frequency, TF over GST control); in test [3] it was 1.12 fold enrichment (6-mer frequency, TF over GST control); in test [4] it was 1.21 fold enrichment (6-mer frequency, TF over GST control); in test [5], 1.18 fold enrichment (6-mer frequency, TF over GST control); in test [6] it was 1.18 fold enrichment (6-mer frequency, TF over GST control). In addition, the binding signal in test [7] is 1.3 fold enrichment (6-mer frequency, TF over GST control); in test [8] it was 1.24 fold enrichment (6-mer frequency, TF over GST control).

Consider GGATAT, for which the binding signal in test [1] was 1.62 fold enrichment (6-mer frequency, TF over GST control); in test [2], 1.55 fold enrichment (6-mer frequency, TF over GST control); in test [3], 1.66 fold enrichment (6-mer frequency, TF over GST control); in test [4] it was 2.38 fold enrichment (6-mer frequency, TF over GST control); in test [5], 1.48 fold enrichment (6-mer frequency, TF over GST control); in test [6], 1.92 fold enrichment (6-mer frequency, TF over GST control). The binding signal in test [7] was 1.71 fold enrichment (6-mer frequency, TF over GST control); in test [8] it was 1.6 fold enrichment (6-mer frequency, TF over GST control).

For the sequence TTGCGC, the binding signal in test [1] is 1.28 fold enrichment (6-mer frequency, TF over GST control); in test [2], 1.13 fold enrichment (6-mer frequency, TF over GST control); in test [3], 1.16 fold enrichment (6-mer frequency, TF over GST control); in test [4], 1.06 fold enrichment (6-mer frequency, TF over GST control); in test [5], 1.12 fold enrichment (6-mer frequency, TF over GST control); in test [6] it was 1.03 fold enrichment (6-mer frequency, TF over GST control). The binding signal in test [7] is 1.07 fold enrichment (6-mer frequency, TF over GST control); in test [8], 1.06 fold enrichment (6-mer frequency, TF over GST control).

Consider ATTCAG, for which the binding signal is 1.15 fold enrichment (6-mer frequency, TF over GST control) in test [1]; 1.2 fold enrichment (6-mer frequency, TF over GST control) in test [2]; 1.14 fold enrichment (6-mer frequency, TF over GST control) in test [3]; 1.05 fold enrichment (6-mer frequency, TF over GST control) in test [4]; 1.02 fold enrichment (6-mer frequency, TF over GST control) in test [5]; 1.08 fold enrichment (6-mer frequency, TF over GST control) in test [6]. Besides, the binding signal was 1.12 fold enrichment (6-mer frequency, TF over GST control) in test [7] and 1.02 fold enrichment (6-mer frequency, TF over GST control) in test [8].

With GTTATG, the binding signal in test [1] is 1.05 fold enrichment (6-mer frequency, TF over GST control); in test [2], 1.11 fold enrichment (6-mer frequency, TF over GST control); in test [3] it was 1.1 fold enrichment (6-mer frequency, TF over GST control); in test [4], 1.12 fold enrichment (6-mer frequency, TF over GST control); in test [5], 1.12 fold enrichment (6-mer frequency, TF over GST control); in test [6] it was 1.06 fold enrichment (6-mer frequency, TF over GST control). For the same sequence, the binding signal is 1.14 fold enrichment (6-mer frequency, TF over GST control) in test [7] and 1.21 fold enrichment (6-mer frequency, TF over GST control) in test [8].

Take ACTGGC: the binding signal in test [1] was 1.18 fold enrichment (6-mer frequency, TF over GST control); in test [2], 1.18 fold enrichment (6-mer frequency, TF over GST control); in test [3], 1.11 fold enrichment (6-mer frequency, TF over GST control); in test [4], 1.04 fold enrichment (6-mer frequency, TF over GST control); in test [5] it was 1.21 fold enrichment (6-mer frequency, TF over GST control); in test [6] it was 1.04 fold enrichment (6-mer frequency, TF over GST control). The binding signal in test [7] is 1.07 fold enrichment (6-mer frequency, TF over GST control); in test [8], 1.15 fold enrichment (6-mer frequency, TF over GST control).

Turning to CTAAAG, the binding signal in test [1] was 1.44 fold enrichment (6-mer frequency, TF over GST control); in test [2], 1.33 fold enrichment (6-mer frequency, TF over GST control); in test [3] it was 1.32 fold enrichment (6-mer frequency, TF over GST control); in test [4], 1.26 fold enrichment (6-mer frequency, TF over GST control); in test [5], 1.35 fold enrichment (6-mer frequency, TF over GST control); in test [6], 1.33 fold enrichment (6-mer frequency, TF over GST control). For the same sequence, the binding signal is 1.36 fold enrichment (6-mer frequency, TF over GST control) in test [7] and 1.23 fold enrichment (6-mer frequency, TF over GST control) in test [8].

The record behind these values is article PMC7862700, “An all-to-all approach to the identification of sequence-specific readers for epigenetic DNA modifications on cytosine”.
